Test results reported in PubChem BioAssay AID1159580 (chemical genetic matrix, 2015).
Out of some 5,500 compounds screened, about 2,000 (36%) were called active. Another 18% or so got no clear call; they are omitted. No stated cut-off is given here; in the data, active means normalized growth mostly below about 0.91 (no sharp cut-off); inconclusive means no clear call, values can overlap the other calls; inactive means mostly above about 0.92. This is one part of the list.

Test: chemical genetic growth profiling, strain panel (AID 1159580);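 further: tested at 20 µM; growth read once vehicle control cultures reached saturation at 30 °C; 1 = growth at the plate median or of vehicle wells; lower values mean less growth of the strain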
Conditions: S. cerevisiae deletion strains, growth OD
[1] = locus YDR150W, strain NUM1, active compounds read low
[2] = locus YGR078C, strain PAC10, active compounds read low
[3] = locus YMR263W, strain SAP30, active compounds read low
[4] = locus YPL055C, strain LGE1, active compounds read low

Measured: normalized growth

CCN(CC)C(=O)N[C@@H]1C[C@@H]2c3cccc4[nH]cc(c34)C[C@H]2N(C)C1
inactive: locus YAL040C, strain CLN3, active compounds read low 1 | locus YCL061C, strain MRC1 (second series), active compounds read low 1.01 | [1] 1 | locus YDR363W, strain ESC2, active compounds read low 1.01 | locus YER002W, strain NOP16, active compounds read low 0.995 | [2] 1.01 | [3] 1 | locus YMR307W, strain GAS1, active compounds read low 1.01 | locus YNL128W, strain TEP1, active compounds read low 1.01 | locus YNL175C, strain NOP13, active compounds read low 0.993 | locus YNL197C, strain WHI3, active compounds read low 0.995 | locus YNL224C, strain SQS1, active compounds read low 1.02 | locus YOR083W, strain WHI5 (second series), active compounds read low 1.01 | [4] 1.01

COC(CNc1cccc(Cl)c1C#N)OC
inactive: locus YAL013W, strain DEP1, active compounds read low 0.997 | locus YBR229C, strain ROT2, active compounds read low 0.994 | locus YDL101C, strain DUN1, active compounds read low 0.983 | locus YDL134C, strain PPH21, active compounds read low 0.961 | [1] 1.01 | locus YEL061C, strain CIN8, active compounds read low 0.971 | [2] 0.989 | locus YGR229C, strain SMI1, active compounds read low 0.978 | locus YHR030C, strain SLT2, active compounds read low 0.944 | locus YHR087W, strain rtc3, active compounds read low 0.98 | locus YJL187C, strain SWE1, active compounds read low 0.981 | locus YJR043C, strain POL32, active compounds read low 0.989 | locus YJR075W, strain HOC1, active compounds read low 0.958 | locus YLR039C, strain RIC1, active compounds read low 0.983 | locus YLR058C, strain SHM2 (second series), active compounds read low 0.989 | locus YLR085C, strain ARP6, active compounds read low 0.931 | locus YLR262C, strain YPT6, active compounds read low 0.979 | locus YML094W, strain GIM5, active compounds read low 0.953 | locus YMR219W, strain ESC1, active compounds read low 0.986 | [3] 1.01 | locus YNL153C, strain GIM3, active compounds read low 0.946 | locus YNL298W, strain CLA4 (second series), active compounds read low 0.979 | locus YNL322C, strain KRE1, active compounds read low 0.98 | locus YNR030W, strain Alg12, active compounds read low 0.976 | [4] 1.03 | locus YPL241C, strain CIN2, active compounds read low 0.95 | locus YPR135W, strain CTF4, active compounds read low 0.957
